Only some compounds are listed: those with a hit (about 0.64% of all), similar ones and a draw of the others.
EPAC2 antag – qHTS for Antagonist of cAMP-regulated guanine nucleotide exchange factor 2 (EPAC2): primary screen. Rap guanine nucleotide exchange factor 4 (Homo sapiens), Q8WZA2. EPAC2 GEF exchange of Rap1B-BODIPY-GDP, fluorescence. Potency, µM (doses to about 114 µM), for the others: top-dose activity, negative = inhibition, actives largely listed as inhibitors. hit rate 0.18% among 360,000. AID 720708, 2013; further: potency means the concentration at half of the fitted maximal effect; on the % scale 0 is the no-effect control and ±100 the full control effect; nearly all actives have a fitted effect of over 45% in size
EPAC1 antagonist – qHTS for Antagonist of cAMP-regulated guanine nucleotide exchange factor 3 (EPAC1): primary screen | Rap guanine nucleotide exchange factor 3 (Homo sapiens), O95398 | EPAC1 GEF assay, Rap1b-BODIPY-GDP exchange fluorescence | Potency, µM (highest dose often 115 µM), for inactives: at the highest dose activity change, negative = inhibition, actives largely listed as inhibitors | hit rate 0.14% among 360,000 | AID 720709, 2013;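 further: potency means the concentration at half of the fitted maximal effect; plate controls were vehicle for no effect and positive control for full effect; nearly all actives have a fitted effect of over 50% in size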
IL-2 act – qHTS of IL-2 Activators. IL-2 activation reporter assay, cell-based qHTS; stimulated with anti-CD3/CD4/CD28 beads; in transgenic mouse T cells. activation, % (series mostly up to about 46 µM). hit rate 0.065% among 360,000; in the data active means activation above about 50%; inconclusive means mostly about 30% to 49%; further: 0% is about no effect
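Using fluorescent plate cytometry, EGFP and DsRed are detected in transgenic mouse T cells stimulated 18 h at 37 degrees C with antibody-coated beads after 60 min compound pretreatment.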
EPAC2 agonist – qHTS for Agonist of cAMP-regulated guanine nucleotide exchange factor 4 (EPAC2): primary screen; hit rate 0.079% among 360,000; Potency, µM (top dose mostly 154 µM), for the others: at the top dose activation, hits mostly activators; EPAC2 activation, biochemical qHTS; response scale: 100% = 6.5 mM cAMP response; Rap guanine nucleotide exchange factor 4 (Homo sapiens), Q8WZA2; further: potency means the concentration at half of the fitted maximal effect; nearly all actives have a fitted effect of over 50% in size
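Fluorescence exchange assay: 100 nM EPAC2 with 250 nM RAP1B-BODIPY-GDP and 50 uM GDP; compounds tested as a concentration-titration series (qHTS). Loss of Rap1-bound BODIPY-GDP fluorescence read at 480/540 nm; data normalized to 6.5 mM cAMP.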
EPAC1 ag – qHTS for Agonist of cAMP-regulated guanine nucleotide exchange factor 3 (EPAC1): primary screen; hit rate 0.073% among 360,000; Potency, µM (titrated, usually from 154 µM), for the others: at the highest dose activation, hits mostly activators; AID 720707, 2013; Rap guanine nucleotide exchange factor 3 (Homo sapiens), O95398; EPAC1 agonist qHTS, biochemical assay; response scale: 100% = response to 6.5 mM cAMP; further: potency means the concentration at half of the fitted maximal effect; nearly all actives have a fitted effect of over 60% in size
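Nucleotide exchange assay: 100 nM EPAC1 with 250 nM Rap1B loaded with BODIPY-GDP and 50 uM GDP, room temperature. Fluorescence (480/540 nm) read every 5 min for 30 min; signal change normalized to 6.5 mM cAMP as full agonist.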
PKM2 activator – qHTS Assay for Activators of Human Muscle isoform 2 Pyruvate Kinase; hit rate 0.34% among 260,000; Pyruvate kinase PKM (Homo sapiens), P14618; Potency, µM (series often up to 57.5 µM), for the others: top-dose activation, most hits filed as activators; purified PKM2, Kinase-Glo ATP luminescence, activation; response scale: 0% is enzyme alone, no compound; further: potency means the concentration at half of the fitted maximal effect; on the % scale 0 is the no-effect control and ±100 the full control effect; nearly all actives have a fitted effect of over 55% in size
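ATP formation by purified human PK-M2, quantified via coupled luciferase luminescence after 1 h at room temperature with 0.1 mM ADP and 0.5 mM PEP final.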
HeLa viability – Secondary assay for Activators of Human Pyruvate Kinase M2 isoform - Cell Titer Glo cytotoxicity assay. shares compounds with PKM2 activator. HeLa viability, CellTiter-Glo ATP luminescence, 24 h. activity change, negative = cytotoxicity, % at 57.5 µM. 230 tested, under 10 active. AID 1898, 2009; further: % of control where 0% means no effect
* hit, by the source's call; ? = inconclusive; nt = not tested or not shown; [ ] = dose if it differs, or a comment. Unless noted, the call rests on the fitted dose curve; in most records, active means well fitted curve in the direction sought with a large enough effect; inconclusive means small, poorly fitted or top-dose-only effect, or another doubt; inactive means no such curve, though single readings can be large; an effect the other way counts as inactive or inconclusive.

SMILES	EPAC2 antag	EPAC1 antagonist	IL-2 act	EPAC2 agonist	EPAC1 ag	PKM2 activator	HeLa viability
CNC(=O)c1c(NC(=O)c2ccc(S(=O)(=O)N(C)c3ccccc3)cc2)sc2c1CCN(C(C)C)C2	4.4%	6.7%	62.1*	?	12.2%	0.4%	nt
COc1cc(F)c(S(=O)(=O)N2CCN(S(=O)(=O)c3ccc4c(c3)OCCO4)CC2)c(F)c1	nt	nt	nt	nt	nt	nt	-8.3
Cc1ccc(-c2csc3nc(C)n(N)c(=O)c23)o1	6.3%	-0.2%	1.0	0.9%	7.6%	6.7%	nt
Cc1cc(/C=C2/NC(=O)NC2=O)c(C)n1-c1ccccn1	0.9%	4.9%	-0.9	-2.2%	5.7%	-8.8%	nt
CCOc1ccc2c(ccc(/C=C/c3cc(C)c4cccnc4c3O)[n+]2C)c1	39.8µM*	35.5µM*	-3.9	?	63.1µM*	nt	nt
O=S(=O)(c1ccc2c(c1)OCCO2)N1CCN(S(=O)(=O)c2ccccn2)CC1	11.8%	-16.6%	0.2	10.4%	-11.4%	nt	-12.2
Cc1c(-n2c(=O)n(Cc3ccccc3)c(=O)c3[nH]cnc32)cccc1S(C)=O (configuration not stated)	3.9%	2.4%	2.2	3.4%	-6.2%	nt	nt
Oc1[nH]c2ccccc2c1N=Nc1cccc(Cl)c1	-9.5%	-21.7%	0.7	-2.9%	10.1%	nt	nt
COc1ccc(OC)c(NS(=O)(=O)c2c(C)nc3sccn3c2=O)c1	-12.0%	-5.3%	2.5	4.6%	3.3%	4.2%	nt
Cc1ccc(NC(=O)CN2C(=O)N/C(=C/c3ccc(C)o3)C2=O)cc1	0.1%	8.5%	0.5	-1.9%	-1.8%	26.2%	nt
O=S(=O)(NC1CCC(NS(=O)(=O)c2c(F)cccc2F)CC1)c1ccc2c(c1)OCCO2 (configuration not stated)	-28.1%	-5.8%	0.5	18.2%	7.1%	nt	-12.4
FC(F)(F)c1ccccc1Cc1c(-c2ccccc2)nc2ccc(Cl)cn12	-28.6%	-9.0%	0.4	-1.8%	7.7%	nt	nt
O=S(=O)(c1ccc2c(c1)OCCO2)N1CCN(S(=O)(=O)c2ccc3c(c2)OCCO3)CC1	nt	nt	nt	nt	nt	nt	5.5
CCOC(=O)N1CCN(c2nc(C(F)(F)F)nc3c(C)cc(C)cc23)CC1	-19.9%	-12.2%	0.6	9.0%	-0.7%	-2.1%	nt
O=S(=O)(NC1CCN(S(=O)(=O)c2ccc3c(c2)OCCO3)C1)c1c(F)cccc1F (configuration not stated)	9.6%	16.7%	-3.2	6.5%	-30.8%	nt	1.5
O=S(=O)(c1ccc2c(c1)OCCO2)N1CCN(Cc2ccccc2)CC1	5.4%[57.1 µM]	3.0%	-0.7	10.1%	10.3%	6.8%	nt
C[C@@H]1CN(S(=O)(=O)c2c(F)cccc2F)CCN1S(=O)(=O)c1ccc2c(c1)OCCO2	-6.2%	-11.5%	-5.0	13.1%	-3.7%	nt	?
COC(=O)[C@@]1(Cc2ccc(OC)cc2)[C@H]2c3cc(C(=O)N(C)C)n(CCO)c3C[C@H]2CN1C(=O)c1ccccc1	nt	nt	nt	nt	nt	-2.1%	nt
O=S(=O)(c1ccc2c(c1)OCCO2)N1CCN(S(=O)(=O)c2cccc[n+]2[O-])CC1	nt	nt	nt	nt	nt	nt	5.7
Cc1cc2nnc(SCC(=O)Nc3ccc(Cl)cc3)n2c(N)n1	3.3%	-6.5%	1.1	-2.5%	-16.7%	?	nt

Assay outcomes as filed in PubChem BioAssay.
